High-throughput results as filed in PubChem.
HEK cytotox: Cytotoxic Profiling in HEK 293 Cell Line of Diverse Libraries Using Quantitative High-Throughput Screening | HEK 293 viability, ATP luminescence (CellTiter-Glo), 48-72 h | Potency, µM (highest dose often 115 µM), hits mostly inhibitors | 94,000 tested, 6.6% active | AID 1345083, 2018; further: nearly all actives have a fitted effect of over 60% in size
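Luminescence from cellular ATP, measured with CellTiter-Glo, indicates HEK 293 viability. Cells plated at 250 cells/well are treated with compound for 48 or 72 hr at 37 degree Celsius before reagent addition.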
SNCA expr inh: Primary qHTS assay for inhibitors of alpha-synuclein gene (SNCA) expression | HEK-293 SNCA-luciferase knock-in, luminescence, 24 h | Potency, µM (doses to about 57.2 µM), usual class: inhibitors | 140,000 tested, 0.17% active | AID 1671194, 2021; further: nearly all actives have a fitted effect of over 45% in size
NPR1 antag: Natriuretic polypeptide receptor (hNpr1) antagonism - Primary qHTS; Atrial natriuretic peptide receptor 1 (Homo sapiens), P16066; HEK293 hNpr1 GloSensor cGMP, ANP-stimulated luminescence; Potency, µM (doses to about 46.3 µM), hits mostly inhibitors; 76,000 tested, 1.6% active; AID 1347048, 2019; calls by dose curve; further: nearly all actives have a fitted effect of over 60% in size
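HEK293 cells stably expressing human Npr1 and cGMP GloSensor pGS-40F, loaded 2 h with 2% GloSensor reagent, given compound 30 min at room temperature. Luminescence read before and 20 min after 0.1 nM hNppA.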
FLuc inh: Firefly luciferase inhibition profiling of diverse chemical library using quantitative high-throughput screening | Potency, µM (top dose mostly 115 µM), most hits filed as inhibitors | AID 1347043, 2019 | purified P. pyralis luciferase, luminescence, biochemical | Luciferin 4-monooxygenase (Photinus pyralis), P08659 | 76,000 tested, 2.5% active; further: nearly all actives have a fitted effect of over 65% in size
Target sequence (P08659 whole entry, looked up): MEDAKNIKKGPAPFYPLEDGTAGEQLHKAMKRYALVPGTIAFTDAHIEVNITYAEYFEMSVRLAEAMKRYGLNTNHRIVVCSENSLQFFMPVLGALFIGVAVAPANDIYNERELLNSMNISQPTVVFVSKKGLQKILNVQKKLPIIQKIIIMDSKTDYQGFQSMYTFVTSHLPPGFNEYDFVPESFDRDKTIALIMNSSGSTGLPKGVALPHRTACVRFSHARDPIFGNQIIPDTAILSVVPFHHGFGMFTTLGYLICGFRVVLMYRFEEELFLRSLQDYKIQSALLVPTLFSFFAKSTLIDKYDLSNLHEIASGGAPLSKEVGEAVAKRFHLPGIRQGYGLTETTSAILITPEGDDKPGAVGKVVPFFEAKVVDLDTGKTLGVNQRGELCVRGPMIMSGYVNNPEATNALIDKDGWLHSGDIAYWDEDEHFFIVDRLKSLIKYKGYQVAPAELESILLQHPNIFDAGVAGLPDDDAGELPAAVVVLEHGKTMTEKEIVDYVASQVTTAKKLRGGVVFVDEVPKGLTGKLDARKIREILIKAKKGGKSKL
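Biochemical qHTS: compound (6-point titration) added to 10uM D-luciferin plus 10uM ATP in Tris acetate pH 7.5 buffer with Mg, Tween-20 and BSA, then purified enzyme at 10nM; light output imaged.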
HEK293 viab: GF-AFC viability counterscreen for inhibitors of alpha-synuclein gene (SNCA) expression; HEK-293-SNCA-luc viability, GF-AFC fluorescence, 24 h; Potency, µM (doses to about 57.1 µM), actives largely listed as cytotoxic; 150,000 tested, 0.12% active; AID 1671193, 2021; further: nearly all actives have a fitted effect of over 30% in size
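HEK-293-SNCA-luc cells (1500/well) plated 24 h, then exposed 24 h to a dilution series; GF-AFC added 30 min at 37C, fluorescence 405/540 nm; normalised to medium-only and DMSO wells, Hill fit.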
3T3 cytotox: Cytotoxic Profiling in NIH 3T3 Cell Line of Diverse Libraries Using Quantitative High-Throughput Screening; NIH 3T3 viability, CellTiter-Glo ATP luminescence, 48-72 h; Potency, µM (doses to about 96.7 µM), most hits filed as inhibitors; 94,000 tested, 4.3% active; further: nearly all actives have a fitted effect of over 55% in size
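Viability of NIH 3T3 cells after 48 or 72 hr compound treatment at 37 °C was assessed by CellTiter-Glo, with luminescence imaged following a 10 min room-temperature step.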
Of the large screens only hits and unclear results are named; the others gave an inactive call. Sampled rows, rich in hits. Any-hit rate of the full collection: about 7.4%. Unless noted, the call rests on the fitted dose curve; in most records, active means well fitted curve in the direction sought with a large enough effect; inconclusive means small, poorly fitted or top-dose-only effect, or another doubt; inactive means no such curve, though single readings can be large; an effect the other way counts as inactive or inconclusive.

CC(=O)N1C[C@@H]2C[C@H](C1)c1ccc(NC(=O)COc3ccccc3)c(=O)n1C2	none
Cn1nc(C2CCCCC2)cc1[C@H]1CN2CC[C@H]1C[C@@H]2CNC(=O)Nc1ccccc1	HEK cytotox 31.6µM, 3T3 cytotox 28.2µM
CN(C)C(=O)N1CCC2(CC1)NCc1ccccc1-n1ccnc12	none
COc1ccc(S(=O)(=O)NC[C@H]2C[C@@H]3CCN2C[C@@H]3CN(C)c2ccccc2)cc1	HEK cytotox inconclusive, 3T3 cytotox 35.5µM
COc1ccc(-c2cc([C@H]3CN4CC[C@H]3C[C@@H]4CNC(=O)c3cccs3)n(C)n2)cc1	HEK cytotox inconclusive, 3T3 cytotox inconclusive
CC(C)NC(=O)NC[C@H]1C[C@@H]2CCN1C[C@@H]2CN1CCSCC1	none
CCC(CC)c1cc([C@H]2CN3CC[C@H]2C[C@@H]3CNC(=O)c2ccc(N(C)C)cc2)nc(-c2ccncc2)n1	HEK cytotox 20µM, HEK293 viab inconclusive, 3T3 cytotox inconclusive
COc1cc2c(cc1Oc1cccc(N(C)C)c1)NC(=O)C21CCN(CC2CC2)CC1	HEK cytotox inconclusive, NPR1 antag inconclusive, 3T3 cytotox 79µM
CCOCCCNC(=O)N1[C@H]2CC[C@@H]1c1cnc(-c3ccccc3)nc1C2	HEK cytotox inconclusive
CN1Cc2ccccc2-n2ccnc2C12CCN(C(=O)c1cccc(Cl)c1)CC2	HEK cytotox inconclusive
CC(=O)N1C[C@@H]2C[C@H](C1)c1ccc(NC(=O)Nc3ccccc3)c(=O)n1C2	none
O=S(=O)(NC[C@H]1C[C@@H]2CCN1C[C@@H]2CN1CCCC1)c1ccc(Cl)cc1	HEK cytotox inconclusive, 3T3 cytotox 79.4µM
COc1cc2c(cc1OCc1ccncc1)NC(=O)C21CCN(Cc2ccccc2O)CC1	HEK cytotox 44.7µM, 3T3 cytotox inconclusive
Cc1ccc(C(=O)NC[C@H]2C[C@@H]3CCN2C[C@@H]3c2cc(C3CCCCC3)nn2C)cc1	HEK cytotox inconclusive, 3T3 cytotox 35.5µM
Cc1ccc(C(=O)NC[C@H]2C[C@@H]3CCN2C[C@@H]3c2cc(-c3cccs3)nn2C)cc1	HEK cytotox inconclusive, 3T3 cytotox 112µM
COc1cc2c(cc1OCc1ccncc1)NC(=O)C21CCN(c2ccccn2)CC1	HEK cytotox inconclusive, 3T3 cytotox inconclusive
Cc1nc(-c2cccs2)cc([C@H]2CN3CC[C@H]2C[C@@H]3CNC(=O)CSCC(=O)O)n1	none
O=S(=O)(NC[C@H]1C[C@@H]2CCN1C[C@@H]2CN1CCc2ccccc21)c1ccccc1	HEK cytotox 56.2µM, 3T3 cytotox 56.2µM
CSCC(=O)Nc1ccc2n(c1=O)C[C@H]1C[C@@H]2CN(C(=O)COc2ccccc2)C1	3T3 cytotox 79.4µM
COc1cc2c(cc1-c1cccnc1OC)NC(=O)C21CCN(C(C)=O)CC1	3T3 cytotox inconclusive
Cc1ccc(CN2C[C@@H]3C(=O)N(C)C(=O)[C@@H]3C2)o1	none
C[C@@]12OC(=O)[C@]1([C@@H](O)[C@@H]1C=CCCC1)NC(=O)[C@H]2CCCl	SNCA expr inh 0.136µM, HEK293 viab inconclusive (no result: HEK cytotox, NPR1 antag, FLuc inh, 3T3 cytotox)
Cc1nc(-c2ccccc2)cc([C@H]2CN3CC[C@H]2C[C@@H]3CNC(=O)c2cccs2)n1	HEK cytotox 71µM, HEK293 viab inconclusive, 3T3 cytotox inconclusive
COc1cc2c(cc1OCC1CC1)NC(=O)C21CCN(C(=O)c2cccc(C#N)c2)CC1	HEK cytotox 79.4µM, 3T3 cytotox inconclusive
COc1ccc(NC(=O)N2[C@H]3CC[C@@H]2c2cnc(C)nc2C3)cc1OC	SNCA expr inh inconclusive
COc1ccc(CC(=O)N2CCC3(C2)C(=O)Nc2ccc(OC)cc23)c(Cl)c1 (stereo unspecified)	HEK cytotox inconclusive
CC(C)(C)c1ccc(-c2cn(C[C@H]3CC4CCN3C[C@@H]4C(=O)Nc3ccccc3)nn2)cc1 (stereo partly specified)	HEK cytotox 28.2µM, FLuc inh inconclusive, 3T3 cytotox 28.2µM
COc1cc2c(cc1OCc1ccccc1)N([S+](=O)([O-])c1cn(C)cn1)CC21CCN(C)CC1	HEK cytotox inconclusive, 3T3 cytotox inconclusive
Cn1nc(C2CCCCC2)cc1[C@H]1CN2CC[C@H]1C[C@@H]2CNC(=O)NCc1ccccc1	HEK cytotox 79.4µM, 3T3 cytotox inconclusive
COc1cc2c(cc1OCc1ccccc1)N([S+](=O)([O-])c1cccc3cccnc13)CC21CCN(C)CC1	HEK cytotox 25µM, SNCA expr inh inconclusive, HEK293 viab inconclusive, 3T3 cytotox 18µM
Cn1nc(C2CCCCC2)cc1[C@H]1CN2CC[C@H]1C[C@@H]2CNC(=O)Nc1cccc(C#N)c1	HEK cytotox inconclusive, 3T3 cytotox inconclusive
COc1cc2c(cc1OCc1ccc(Cl)cc1)N(Cc1ccccc1)CC21CCN(C(C)=O)CC1	HEK cytotox inconclusive, 3T3 cytotox inconclusive
Cn1nc(C2CCCCC2)cc1[C@H]1CN2CC[C@H]1C[C@@H]2CNC(=O)c1ccc2c(c1)OCO2	HEK cytotox inconclusive, 3T3 cytotox inconclusive
COc1ccc(S(=O)(=O)NC[C@H]2C[C@@H]3CCN2C[C@@H]3CN2CCOCC2)cc1	none
CCC(CC)c1cc([C@H]2CN3CC[C@H]2C[C@@H]3COC(=O)Nc2ccccc2)nc(-c2ccncc2)n1	none
CCC(CC)c1cc([C@H]2CN3CC[C@H]2C[C@@H]3CNC(=O)Nc2cccc(C#N)c2)nc(-c2ccncc2)n1	HEK cytotox inconclusive, 3T3 cytotox 79µM
Cc1ccccc1-c1ccc2n(c1=O)C[C@H]1C[C@@H]2CN(C(=O)CCC(=O)O)C1	none
Cc1nc(-c2cccs2)cc([C@H]2CN3CC[C@H]2C[C@@H]3COC(=O)Nc2ccc(C(C)C)cc2)n1	HEK cytotox 5.62µM, SNCA expr inh inconclusive, NPR1 antag inconclusive, FLuc inh inconclusive, HEK293 viab inconclusive, 3T3 cytotox 8.91µM
O=C(Nc1ccc2n(c1=O)C[C@H]1C[C@@H]2CN(CC2CCCCC2)C1)C1CCCCC1	HEK cytotox 56.2µM, 3T3 cytotox inconclusive
CCC(CC)c1cc([C@H]2CN3CC[C@H]2C[C@@H]3CNC(=O)c2ccc(C)cc2)nc(-c2ccncc2)n1	HEK cytotox 45µM, 3T3 cytotox inconclusive
COc1cc2c(cc1OCc1ccncc1)NC(=O)C21CCN(CC2CC2)CC1	3T3 cytotox 100µM
CN(C)Cc1cn(C[C@H]2CC3CCN2C[C@@H]3C(=O)NCc2ccc3c(c2)OCO3)nn1 (stereo partly specified)	none
